Assay outcomes (PubChem)
Shown are actives, neighbours in structure and some others; about 1.8% of the full set was active somewhere.
Mito fusion act: inhibitors of mitochondrial division or activators of mitochondrial fusion | hit rate 0.23% among 320,000 | AID 485298 | Potency, µM (series often up to 46.1 µM), inactives show at the highest dose growth rescue (activation), most hits filed as activators | S. cerevisiae fusion-defective mutant growth rescue, CellTiterGlo 48 h; further: potency means the concentration at half of the fitted maximal effect; % of control where 0% means no effect; nearly all actives have a fitted effect of over 45% in size
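Read-out: ATP-based luminescence (CellTiterGlo, 10 min ambient) reporting growth of fusion-defective ts yeast after 48 hours at 37C on glycerol/ethanol YPEG medium in the presence of compound.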
AT treatment: candidate therapy for ataxia-telangiectasia; F2112 A-T fibroblasts, KAP-1 phosphorylation AlphaLISA; neocarzinostatin DNA damage 30 min before lysis; AID 485349; hit rate 0.19% among 320,000; Potency, µM (titrated, usually from 57.5 µM), for the others: at the top dose activation, usual class: activators; further: potency means the concentration at half of the fitted maximal effect; % of control where 0% means no effect; nearly all actives have a fitted effect of over 45% in size
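hTERT-immortalized A-T patient fibroblasts (F2112), 500 cells/well in OPTI-MEM, 1% FBS, got compounds for 60 min, then NCS for 30 min at 37C. Lysates were then assayed for phospho-KAP-1 by AlphaLISA (anti-pKAP1 donor, anti-KAP1 acceptor beads), 6 hr at 25C.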
ClpP mod: qHTS Assay for Activators of ClpP. ATP-dependent Clp protease proteolytic subunit (Bacillus subtilis (strain 168)), P80244. Potency, µM (highest dose often 57.5 µM), for the others: at the top dose activity change, negative = active. hit rate 1.9% among 340,000. purified B. subtilis ClpP, FRET peptide cleavage, 20 min; active means well fitted falling curve with a large enough effect; inconclusive means small, poorly fitted or top-dose-only effect; inactive means no such curve, though single readings can be large or run the other way; further: potency means the concentration at half of the fitted maximal effect; the source files actives as falling curves though it sought activators and does not explain the sign; nearly all actives have a fitted effect of over 65% in size
Target sequence (P80244 whole entry, looked up): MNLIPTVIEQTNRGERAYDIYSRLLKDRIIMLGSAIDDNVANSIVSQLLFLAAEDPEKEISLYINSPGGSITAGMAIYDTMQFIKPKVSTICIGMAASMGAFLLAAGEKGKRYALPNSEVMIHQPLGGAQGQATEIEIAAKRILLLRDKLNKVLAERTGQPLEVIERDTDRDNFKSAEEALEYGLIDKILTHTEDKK
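ClpP 10 microg/mL final, pH 8 Tris/KCl buffer with BSA, glycerol, Tween-20; compound pinned in; FRET-FV substrate; RT 20 min; Ex320/Em430; ΔFRET vs ADEP 5.8 microM, DMSO, no enzyme.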
Glioma ERSR ind: induces the endoplasmic reticulum stress response in human glioma cells | AID 602332 | Potency, µM, for inactives: at the top dose activation, usual class: activators | U87-MG GRP78 promoter luciferase reporter, 16 h | hit rate 0.02% among 420,000; further: potency means the concentration at half of the fitted maximal effect; series mostly up to about 76 µM; % of control where 0% means no effect; nearly all actives have a fitted effect of over 35% in size
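Stably transfected U87-MG human glioma cells carrying a GRP78-based luminescent sensor were seeded at 1000 cells/well, pin-dosed with compounds and incubated 16 h. Luciferase reagent was then added, and end-point luminescence was read after 10 min at room temperature.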
TCR activator: T cell receptor activation; primary human leukocytes, anti-CD3, IL-2 HTRF, 48 h; Potency, µM (series often up to 9.22 µM), for inactives: top-dose activation of IL-2 secretion, actives largely listed as activators; 330,000 tested, under 10 active; further: % of control where 0% means no effect
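Using a-CD3 beads without co-stimulation, primary human leukocytes were exposed to compounds for 48 hr. An HTRF IL-2 kit measured the cytokine, with europium-to-d2 energy transfer producing emission at 665nm upon 320nm excitation.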
MBNL1-CUG inh: blocks human MBNL1 binding to CUG repeat RNA; Q9NR56; TR-FRET MBNL1-His/biotin-(CUG)12 binding, 665/545 ratio; Potency, µM (titrated, usually from 57.5 µM), without a hit: at the highest dose activity change, negative = inhibition, actives largely listed as inhibitors; hit rate 0.036% among 280,000; AID 2675; active means well fitted inhibition curve with a large enough effect in the signal ratio, with a control signal flat, not every such curve was filed as active; inconclusive means small, poorly fitted or top-dose-only effect, or effect the other way, or a change in a side signal; inactive means no such curve, though single readings can be large or run the other way; the % refers to the signal ratio; further: potency means the concentration at half of the fitted maximal effect; on the % scale 0 is the no-effect control and ±100 the full control effect
Target sequence (Q9NR56 whole entry, looked up): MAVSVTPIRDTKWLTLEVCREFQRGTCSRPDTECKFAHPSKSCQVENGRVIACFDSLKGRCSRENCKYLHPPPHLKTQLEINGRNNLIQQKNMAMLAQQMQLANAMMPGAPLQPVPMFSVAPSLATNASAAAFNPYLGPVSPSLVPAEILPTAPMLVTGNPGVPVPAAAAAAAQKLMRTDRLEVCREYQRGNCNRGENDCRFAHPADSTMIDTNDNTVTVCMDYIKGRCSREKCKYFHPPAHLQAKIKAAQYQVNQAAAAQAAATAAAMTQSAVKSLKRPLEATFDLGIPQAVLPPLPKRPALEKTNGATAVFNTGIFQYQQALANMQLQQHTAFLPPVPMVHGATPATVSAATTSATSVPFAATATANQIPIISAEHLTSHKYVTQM
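His-tagged MBNL1 binding to biotinylated (CUG)12 RNA was measured by TR-FRET using terbium anti-His antibody (0.055 ng/ul final) and streptavidin-XL665 (5 nM final). Compounds were titrated 92 nM to 58 uM; 60 min at room temperature.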
* = called active by the depositor; ? = inconclusive; · = no result given; [ ] = dose if it differs, or a comment. Unless noted, the call rests on the fitted dose curve; in most records, active means well fitted curve in the direction sought with a large enough effect; inconclusive means small, poorly fitted or top-dose-only effect, or another doubt; inactive means no such curve, though single readings can be large; an effect the other way counts as inactive or inconclusive.

SMILES	Mito fusion act	AT treatment	ClpP mod	Glioma ERSR ind	TCR activator	MBNL1-CUG inh
COc1ccc2sc(-c3ccc(N(C)C)cc3)c(C#CCCO)c2c1	?	25.1µM*	4.3%	11.4%	-2.1%	·
COc1ccc2[nH]c(=O)c(CN(C(C)=O)c3cccc(C)c3)cc2c1	-1.0%	3.1%	35.5µM*	-7.9%	2.6%	-8.9%
CCC(=O)Nc1ccc2c(c1)C(=O)N(C1CCCCC1)C2=O	-0.3%	2.7%	22.4µM*	0.8%	·	16.4%
CC(=O)N1c2ccccc2C(=O)OC1c1cccnc1 (configuration not stated)	2.1%	3.3%	28.2µM*	-2.7%	-0.5%	-6.6%
COC(=O)c1cc2c(ccn2-c2ccc(F)cc2)n1CC(C)C	-5.1%	14.2%	28.2µM*	-0.8%	6.0%	-13.2%
O=C1CCCN1CCC(=O)N1CCCC(Nc2ccc(F)cc2)C1 (configuration not stated)	0.1%	2.7%	28.2µM*	-1.4%	-0.8%	-4.7%
S=C(NCCSCc1ccc(Cl)cc1)Nc1ccccc1	-0.1%	3.2%	-0.4%	-5.2%	-0.2%	-2.0%
Cc1cc(C2C(C#N)=C(N)Oc3n[nH]c(C)c32)c(C)s1 (configuration not stated)	16.0%	?	17.8µM*	8.9%	0.7%	7.4%
CC/C=C/[C@@H](c1ccccc1)[C@H](C)C(O)CC(=O)SC(C)(C)C (some centres not stated)	·	·	·	-3.7%	·	·
COC(=O)[C@H](C)[C@H](CC(C)C)NC(=O)[C@H](C)[C@H](CC(C)C)NC(=O)c1ccccn1	·	·	·	-1.5%	·	·
COc1ccc(OC)c(C(c2nnnn2C2CCCC2)N2CCN(c3ccccc3F)CC2)c1 (configuration not stated)	-1.1%	0.6%	25.1µM*	-4.8%	-2.6%	-2.0%
CCOC(=O)C(NC(C)=O)(Nc1cccc(F)c1)C(F)(F)F (configuration not stated)	-0.4%	1.8%	-2.5%	-3.2%	-1.2%	-3.2%
CCNC(=S)N(CCCN(CC)CC)Cc1cc2cc3c(cc2[nH]c1=O)OCO3	0.9%	3.5%	4.1%	3.9%	-6.6%	-1.6%
C=CCn1c(O)c(N=NC(=S)Nc2ccc(OC)cc2)c2ccccc21	-15.9%	-14.7%	22.4µM*	-3.2%	3.1%	?
COc1cccc(C(=O)N2CCc3c(C(=O)NC(C)c4ccco4)c(OC)cc(=O)n3CC2)c1OC (configuration not stated)	·	·	·	-2.5%	·	·
CCN1CCCC1Cn1cnc2c([nH]c3ccc(Cl)cc32)c1=O (configuration not stated)	-2.0%	9.2%	-22.9%	-4.1%	-0.3%	21.5%
Cc1ccc2oc(-c3ccc(NC(=O)c4cccnc4)cc3)nc2c1	?	4.1%	51.3%	7.4%	2.2%	4.1%
CCOc1ccc(CN2CCNC(=O)C2CC(=O)NCCN2CCOC2=O)cc1 (configuration not stated)	3.3%	2.6%	28.2µM*	-0.3%	10.2%	7.3%
COc1ccc(CNC(=O)c2cc3oc4ccccc4c3n2C)cc1OC	·	·	25.1µM*	-3.4%	·	·
CC1CN(CC(=O)NCC2(N3CCOCC3)CCCC2)Cc2cc(Cl)ccc2O1 (configuration not stated)	·	·	·	-3.0%	·	·
CCC(C)NC(=O)CSC1=Nc2ccccc2C2=NC(c3ccccc3)C(=O)N12 (configuration not stated)	-0.6%	·	15.8µM*	-3.0%	-5.8%	-5.9%
COc1ccc(-c2cc(C(=O)Nc3cccc(Cl)c3)no2)cc1	-2.8%	10µM*	0.6%	5.9%	3.1%	-9.5%
O=C(CSCc1ccccc1Cl)Nc1c[nH]c(=O)[nH]c1=O	2.6%	-2.1%	28.2µM*	-4.1%	4.2%[46.1 µM]	·
CC(=O)Nc1ccc(C2=NN(c3ccccc3)C(c3ccccc3)C2)cc1 (configuration not stated)	?	22.4µM*	·	1.0%	-10.2%	15.4%
CCOc1cc2[nH]c(=O)n(CCCCC(=O)NCc3ccco3)c(=O)c2cc1OCC	-2.0%	7.6%	35.5µM*	-3.9%	4.8%[46.1 µM]	5.6%
SMILES	Mito fusion act	AT treatment	ClpP mod	Glioma ERSR ind	TCR activator	MBNL1-CUG inh
Cc1ccc(NC(=O)C2CCN(c3nc(C)cc(C)n3)CC2)cc1	-2.4%	-5.7%	?	-1.1%	-1.9%	9.4%
O=S(=O)(c1ccccc1)N1CCC(Oc2ccc(-n3cnnn3)cc2)CC1	35.5µM*	-2.9%	·	-2.2%	0.4%	-11.4%
CCC1CCCCC1	·	·	·	-7.6%	·	·
CN(C)c1ccc(C(=C2c3ccccc3-c3ccccc32)c2ccc(N(C)C)cc2)cc1	·	·	1.4%	-3.8%	·	·
O=C(NC12CC3CC(CC(C3)C1)C2)c1cccc(OC(F)F)c1	-3.0%	3.98µM*	-1.3%	4.3%	-3.5%	-1.6%
Cc1ccsc1C1NC(=O)c2ccccc2N1 (configuration not stated)	2.1%	1.6%	15.8µM*	0.7%	-2.3%[46.1 µM]	-8.6%
CN(CC(=O)N1CCOCC1)S(=O)(=O)c1cc(Cl)ccc1Cl	-33.0%	-4.6%	·	-3.0%	-4.8%	-5.6%
O=C1CC2(CCN(C(=O)COc3ccccc3F)CC2)Oc2ccccc21	3.1%	-3.8%	?	-4.0%	7.4%	·
C=C1CCN([C@H](C(=O)OCc2ccc(C)cc2)C(C)C)S(=O)(=O)c2ccccc21	-66.1%	39.8µM*	0.1%	-3.5%	2.8%	-0.7%
COC(=O)NNC(=O)COc1ccc2ccccc2c1Br	-8.0%	-6.2%	25.1µM*	3.4%	-18.4%[46.1 µM]	·
Cc1ccc(CNC(=O)c2ccc3c(c2)NC(=O)C(CS(=O)(=O)Cc2cccc(C)c2)N3)cc1 (configuration not stated)	·	·	?	-1.2%	·	·
COc1cc(N(C)C)cc(CN(C)CCc2ccc([N+](=O)[O-])cc2)c1O	·	·	·	-3.0%	·	·
C/C=C(\NNC(C)=O)c1ccc(O)cc1	·	·	1.8%	-2.0%	·	·
COC(=O)C1CCCCN1Cc1nc(N(C)C)c2ccccc2n1 (configuration not stated)	·	·	·	-1.1%	·	·
CCOCC	·	·	·	-1.5%	·	·
O=C(O)[C@@H]1CCCN1C(=O)COc1ccc2c3c(c(=O)oc2c1)CCC3	1.0%	0.3%	5.2%	-2.6%	9.7%	20.6%
O=C(Nc1ccc2c(c1)nc1n2CCN(Cc2ccccc2)C1)NC1CCCCC1	2.1%	·	28.2µM*	-1.5%	·	25.8%
N#CC1(NC(=O)CSc2n[nH]c(-c3ccccc3)n2)CCCCC1	-5.1%	-2.1%	14.1µM*	-3.1%	10.1%	·
O=C(c1cccc(F)c1)N1CCC[C@@]2(CCN(C(c3ccccc3)c3ccccc3)C2)C1	·	·	·	12.6µM*	·	·
COc1ccc(C2=NN(c3ccc(C=O)cc3)C(c3ccccc3)C2)cc1 (configuration not stated)	?	23.4%	·	-1.3%	4.9%	8.3%
